In PubChem BioAssay (NCI) one finds growth data, which are given here for 13 compounds.

Each structure is given as a SMILES string. Compounds without any hit were thinned out: in the full panel of roughly 83,000, 20% have a hit.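 The endpoint reported here, percent growth, reads 100 for growth as untreated, 0 for no net growth and -100 for all cells dead.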 Unmarked numbers belong to inactive results. Calls of active or inactive are those of the source. The calls were made as follows: active = growth percent below 10; inactive = the rest.

Test systems include NCI-H23 lung; NCI-H226 lung; NCI-H322M lung; HOP-62 NSCLC; NCI-H460 lung; HOP-92 NSCLC; NCI-H522 lung; A549/ATCC NSCLC; 786-0 renal; COLO 205 colon.
Holding throughout (assay): NCI-60 one-dose screen, 48 h (100 = growth as untreated, 0 = no growth, -100 = all killed)
Common to all, as to details: 10 µM unless noted

In the case of `O=C1NC(=O)C(Cn2cnc3ccccc32)N1` (centres undefined), the growth with NCI-H23 lung is 98.4%; with NCI-H226 lung it was 103%; with NCI-H322M lung, 99%; in the assay on HOP-62 NSCLC, 102%; in the assay on NCI-H460 lung it was 101%; in the assay on HOP-92 NSCLC it was 97.4%. The growth with NCI-H522 lung was 95.9%; in the assay with A549/ATCC NSCLC, 97.8%; in the assay on 786-0 renal it was 99.2%; in the assay with COLO 205 colon, 107%.
Take `CCc1ccc(Oc2c(-c3ccc(OCCc4cccc(C(F)(F)F)c4)cc3O)n[nH]c2C(F)(F)F)cc1`: the growth with NCI-H23 lung was 4.8% (active); with NCI-H226 lung, 52.9%; in the assay with NCI-H322M lung it was 76.7%; in the assay with HOP-62 NSCLC, 76.6%; in the assay with NCI-H460 lung, 2.53% (active); with HOP-92 NSCLC, -5.8% (active). Moreover, the growth in the assay with NCI-H522 lung was -20.5% (active); in the assay on A549/ATCC NSCLC, 55.9%; in the assay with 786-0 renal it was 91.2%; with COLO 205 colon, 100%.
Take `CN1CCN(CC(=O)N2c3cccc4cccc(c34)N(C(=O)CN3CCN(C)CC3)C2c2cn(-c3ccccc3)nc2-c2cccc([N+](=O)[O-])c2)CC1`: the growth in the assay on NCI-H23 lung was 1.14% (active); in the assay with NCI-H226 lung, 88.2%; with NCI-H322M lung, 32.9%; in the assay with HOP-62 NSCLC, -20.2% (active); with NCI-H460 lung, 1.88% (active); with HOP-92 NSCLC, 42.9%. For the same compound, the growth in the assay with NCI-H522 lung is -3.45% (active); with A549/ATCC NSCLC, 15.7%; in the assay with 786-0 renal, -83.4% (active); with COLO 205 colon, -68.5% (active).
Take `COc1cc2cc(Oc3ccc(NC(=O)Nc4cc(C(F)(F)F)cc(C(F)(F)F)c4)cc3)c(C)nc2cc1OCCN1CCOCC1`: the growth with NCI-H23 lung is 7.96% (active); with NCI-H226 lung it was 40.2%; in the assay with NCI-H322M lung it was 49.5%; in the assay with HOP-62 NSCLC it was 28.8%; in the assay on NCI-H460 lung, 9.99% (active); in the assay with HOP-92 NSCLC, -14.2% (active). Moreover, the growth in the assay on NCI-H522 lung was 15%; in the assay on A549/ATCC NSCLC, 11.8%; with 786-0 renal it was 30.9%; in the assay on COLO 205 colon, -22.9% (active).
As to `COc1ccc(C(=O)C[C@]2(O)C(=O)Nc3c(Cl)ccc(Cl)c32)cc1`, the growth in the assay with NCI-H23 lung is 44.3%; in the assay with NCI-H226 lung, 58.8%; in the assay with NCI-H322M lung, 47.5%; in the assay with HOP-62 NSCLC, 40.4%; in the assay with NCI-H460 lung, 10.1%; with HOP-92 NSCLC it was 62.1%. Besides, the growth in the assay with NCI-H522 lung was 13.4%; in the assay on A549/ATCC NSCLC it was 53.4%; in the assay on 786-0 renal, 55.9%; in the assay with COLO 205 colon, 7.6% (active).
As for `CCOC(=O)Nc1ccc(C(=O)/C=C/c2ccccc2)cc1`, the growth is 95% with NCI-H23 lung; 79.2% with NCI-H226 lung; 100% in the assay on NCI-H322M lung; 90.2% in the assay with HOP-62 NSCLC; 91.3% with NCI-H460 lung; 70.2% in the assay on HOP-92 NSCLC. Further, the growth in the assay with NCI-H522 lung is 106%; with A549/ATCC NSCLC, 54.4%; in the assay with 786-0 renal, 87.1%; with COLO 205 colon it was 127%.
With `NC1=NC(c2cccc(Br)c2)c2sc3ccc(Cl)cc3c2N1` (centres undefined), the growth is 86.3% with NCI-H23 lung; 78.4% in the assay with NCI-H226 lung; 89.6% in the assay on NCI-H322M lung; 91.5% with HOP-62 NSCLC; 98.6% in the assay on NCI-H460 lung; 96.7% in the assay on HOP-92 NSCLC. Also, the growth is 87.8% in the assay on NCI-H522 lung, 98% with A549/ATCC NSCLC, 94.8% in the assay with 786-0 renal and 100% in the assay with COLO 205 colon.
For `CCc1ccc(Oc2c(-c3ccc(OCc4ccc(Cl)cc4)cc3O)n[nH]c2C(F)(F)F)cc1`, the growth in the assay with NCI-H23 lung is 3.59% (active); in the assay with NCI-H226 lung it was 24.8%; in the assay on NCI-H322M lung, 35.3%; in the assay on HOP-62 NSCLC it was 57.5%; with NCI-H460 lung, 3.21% (active); with HOP-92 NSCLC, -17.2% (active). Further, the growth with NCI-H522 lung is -22.9% (active); in the assay on A549/ATCC NSCLC it was 33.5%; with 786-0 renal, 64.4%; in the assay with COLO 205 colon, 95.7%.
For the compound `Cc1ccc(-c2nc3c(c(-c4ccccc4)nn3-c3ccccc3)c(-c3ccc(O)cc3)c2C#N)cc1`, the growth with NCI-H23 lung was 67.5%; in the assay with NCI-H226 lung, 80%; in the assay with NCI-H322M lung, 88.5%; in the assay with HOP-62 NSCLC, 40%; in the assay on NCI-H460 lung it was 27.4%; in the assay with HOP-92 NSCLC, 74.5%. Moreover, the growth in the assay with NCI-H522 lung is 69.4%; in the assay with A549/ATCC NSCLC, 52.3%; in the assay with 786-0 renal, 18.6%; in the assay with COLO 205 colon, 70.4%.
On to `CNCCCNc1nc2ccccc2c2c(=O)c3cc(OC)ccc3sc12`, for which the growth in the assay on NCI-H226 lung was 95.6%; in the assay on NCI-H322M lung, 85.7%; with HOP-62 NSCLC, 80.2%; in the assay on NCI-H460 lung, 5.64% (active); in the assay on HOP-92 NSCLC, 52.4%; in the assay with NCI-H522 lung, 85.7%. Moreover, the figures for the growth with A549/ATCC NSCLC, with 786-0 renal and with COLO 205 colon were 76.1%, 79.1% and -1.42% (active), respectively.
Take `CN(C)CCS(=O)(=O)Nc1cc(-c2ccc3ncc(C#N)c(Nc4ccc(F)c(Cl)c4)c3c2)cnc1Cl`: the growth in the assay with NCI-H23 lung was -28.5% (active); in the assay with NCI-H226 lung, -15.2% (active); with NCI-H322M lung, -54.5% (active); in the assay on HOP-62 NSCLC it was 0.0433% (active); with NCI-H460 lung, 0.906% (active); in the assay with HOP-92 NSCLC, -17.9% (active). Moreover, the growth with NCI-H522 lung is -39.8% (active); in the assay on A549/ATCC NSCLC, -30.5% (active); in the assay on 786-0 renal it was -20.1% (active); in the assay with COLO 205 colon, -80.8% (active).
For `CC1=C([Se]CC(OC(=O)[C@@H](CSSC(C)(C)C)NC(=O)OC(C)(C)C)C(=O)NC(C)(C)C)C(=O)c2ccccc2C1=O` (some centres undefined), the growth in the assay on NCI-H23 lung was -63.7% (active); in the assay with NCI-H226 lung it was -56.8% (active); in the assay with NCI-H322M lung, -73.6% (active); with HOP-62 NSCLC it was -51% (active); with NCI-H460 lung it was -52.1% (active); in the assay on HOP-92 NSCLC, -72.2% (active). For the same compound, the growth in the assay on NCI-H522 lung was 7.01% (active); in the assay on A549/ATCC NSCLC, 1.99% (active); in the assay on 786-0 renal, -93.8% (active); with COLO 205 colon, -84.7% (active).
Take `CCCCCCCNC(=O)CCCNc1ncnc2c1ncn2-c1cccc(C(C)O)c1` (centres undefined): the growth in the assay on NCI-H23 lung was 90.7%; with NCI-H226 lung, 79.3%; with NCI-H322M lung it was 108%; with HOP-62 NSCLC, 95.9%; in the assay on NCI-H460 lung it was 99.8%; in the assay with HOP-92 NSCLC, 96.6%. The growth is 80.9% with NCI-H522 lung, 94.5% with A549/ATCC NSCLC, 97.3% in the assay with 786-0 renal and 92.9% in the assay on COLO 205 colon.
